Measured values published in PubChem BioAssay (EPA / NIEHS).
Values joined by “and” are separate entries in the source; they are usually repeats but may differ in a detail not shown here. Equal entries are not always repeated. Records with an inconclusive call do not appear. Where a structure was tested more than once in an assay, its records may differ in their call. Active and inactive are the calls of the source. The calls were made as follows, unless noted: active = hit-call score of the fitted dose curve at least 0.9, where 1 is the maximum; inactive = score below 0.9.

Tests used:
[1] = ATG_PBREM_CIS: Attagene CIS-FACTORIAL HepG2 Assay for human Phenobarbital-responsive Enhancer Module (PBREM) (AID 2282955); conditions: HepG2 PBREM cis-reporter, Attagene multiplexed transcription; actives raise or lower the signal
In short: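 Reporter mRNA read by RT-PCR, 6-FAM primer extension, HpaI digestion and capillary electrophoresis. Transfected HepG2 cells, 24 h compound exposure. Gain or loss of signal fitted bidirectionally relative to DMSO baseline.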

[2] = target: Paired box protein Pax-6 (Homo sapiens) (UniProt P26367); assay: ATG_Pax6_CIS: Attagene CIS-FACTORIAL HepG2 Assay for human Paired Box 6 (PAX6) (AID 2282956); conditions: HepG2 CIS-FACTORIAL PAX6 reporter transcription, RNA readout; actives raise or lower the signal
In short: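 DMSO-referenced bidirectional fits of reporter mRNA fluorescence; HepG2 with transient cis-promoter MRTUs, 24 h post-dose, RT-PCR plus capillary electrophoresis detection.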

[3] = ATG_PXRE_CIS: Attagene CIS-FACTORIAL HepG2 Assay for human Pregnane X Receptor Element (PXRE) (AID 2282957); conditions: HepG2 Attagene CIS-FACTORIAL PXRE reporter, mRNA; actives raise or lower the signal
In short: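 Fluorescent capillary electrophoresis of amplified reporter cDNA gave the signal, collected 24 h after dosing HepG2 cells that held transfected cis-element reporter constructs.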

[4] = ATG_PPRE_CIS: Attagene CIS-FACTORIAL HepG2 Assay for human Peroxisome Proliferator-activated Response Element (PPRE) (AID 2282958); conditions: HepG2 PPRE cis-element reporter, Attagene transcription factor profiling; actives raise or lower the signal
In short: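 Read-out: fluorescent reporter mRNA fragments resolved by capillary electrophoresis after RT-PCR. HepG2 cells carried transiently transfected PPRE-driven cis reporter constructs and were dosed for 24 h; gain or loss of signal fitted relative to DMSO.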

[5] = ATG_RORE_CIS: Attagene CIS-FACTORIAL HepG2 Assay for human RAR-related Orphan Receptor Element (RORE) (AID 2282959); conditions: HepG2 Attagene cis-factorial RORE reporter, mRNA; actives raise or lower the signal
In short: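 Readout: fluorescent reporter mRNA by RT-PCR plus capillary electrophoresis, 24 h after dosing transfected HepG2 cells. Endogenous transcription factor activity on a cis promoter element is measured. Gain or loss of signal fitted against DMSO.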

[6] = ATG_Sox_CIS: Attagene CIS-FACTORIAL HepG2 Assay for human SRY-box transcription factor (SOX) (AID 2282960); conditions: HepG2 Attagene cis-factorial SOX reporter, mRNA; actives raise or lower the signal
In short: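 Read-out: fluorescent RT-PCR products of SOX1-linked reporter transcripts resolved by capillary electrophoresis, fitted bidirectionally against DMSO. Transiently transfected HepG2 cells, 24 h after chemical exposure, endogenous transcription factor activity.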

[7] = target: Transcription factor Sp1 (Homo sapiens) (UniProt P08047); assay: ATG_Sp1_CIS: Attagene CIS-FACTORIAL HepG2 Assay for human Specificity Protein 1 (Sp1) (AID 2282961); conditions: HepG2 Sp1 cis-reporter transcription, actives raise or lower the signal
In short: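 Read-out: fluorescence of 6-FAM-labeled, HpaI-digested RT-PCR products separated by capillary electrophoresis. HepG2 cells carried transfected cis-element reporter units and were exposed to chemicals for 24 h; gain or loss of signal fitted relative to DMSO.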

[8] = ATG_SREBP_CIS: Attagene CIS-FACTORIAL HepG2 Assay for human Sterol Regulatory Element Binding (SREBP) (AID 2282962); conditions: HepG2 Attagene cis-factorial SREBP reporter, mRNA; actives raise or lower the signal
In short: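 In this cis-format assay, HepG2 liver cells express reporters controlled by promoter elements responsive to native transcription factors. Exposure lasts 24 h; reporter mRNA fluorescence from capillary electrophoresis gives the signal, fitted bidirectionally against DMSO.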

[9] = target: Signal transducer and activator of transcription 3 (Homo sapiens) (UniProt P40763); assay: ATG_STAT3_CIS: Attagene CIS-FACTORIAL HepG2 Assay for human Signal Transducer and Activator of Transcription 3 (STAT3) (AID 2282963); conditions: HepG2, Attagene cis-factorial STAT3 reporter transcription; actives raise or lower the signal
In short: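 Cis-factorial format: endogenous transcription factors in HepG2 drive transfected reporter units. After 24 h treatment, reporter RNA was reverse-transcribed, amplified, FAM-labelled and HpaI-digested before CE analysis; activity scored in both directions against DMSO.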

[10] = ATG_TA_CIS: Attagene CIS-FACTORIAL HepG2 Assay for human TA Basal Promoter (AID 2282964); conditions: HepG2 Attagene CIS-factorial TA basal promoter reporter; actives raise or lower the signal
In short: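 Background-control readout: TA basal promoter reporter mRNA, fitted in both directions relative to DMSO. Measured by RT-PCR and capillary electrophoresis 24 hours after treating HepG2 human liver cells transiently carrying multiplexed cis-regulated reporter constructs.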

[11] = ATG_TCF_b_cat_CIS: Attagene CIS-FACTORIAL HepG2 Assay for human T-Cell-Factor with beta-catenin (TCF/b-cat) (AID 2282965); conditions: HepG2 TCF/beta-catenin cis-reporter transcription, actives raise or lower the signal
In short: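 Measured: reporter mRNA in HepG2 transiently transfected with cis-promoter reporter units, 24 h after chemical addition. Fitting was bidirectional, DMSO as negative control.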

[12] = ATG_TAL_CIS: Attagene CIS-FACTORIAL HepG2 Assay for human TAL Basal Promoter (AID 2282966); conditions: HepG2 Attagene cis-factorial TAL promoter reporter; actives raise or lower the signal;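 also: background control endpoint measuring basal TAL promoter reporter mRNA not a specific factor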
In short: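 Transiently transfected HepG2 (cis-regulated reporter units), 24 h treatment, mRNA read by fluorescent CE after RT-PCR; bidirectional fit, DMSO baseline.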

[13] = ATG_TGFb_CIS: Attagene CIS-FACTORIAL HepG2 Assay for human Transforming Growth Factor (TGF) (AID 2282967); conditions: HepG2 Attagene CIS TGFb reporter, mRNA transcription; actives raise or lower the signal
In short: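 Endogenous TGFB1-linked transcription factor activity read as reporter mRNA via RT-PCR and capillary electrophoresis, 24 h after dosing transiently transfected HepG2 cells. Gain or loss of signal fitted relative to DMSO.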

[14] = ATG_VDRE_CIS: Attagene CIS-FACTORIAL HepG2 Assay for human Vitamin D Receptor Element (VDRE) (AID 2282968); conditions: HepG2 VDRE cis-reporter transcription, actives raise or lower the signal
In short: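 Measures endogenous factor activity through cis-element-driven reporter transcripts in transiently transfected HepG2. Cells are treated 24 h; reporter mRNA is quantified by RT-PCR and capillary electrophoresis; fitting is bidirectional.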

[15] = target: Nuclear receptor subfamily 1 group I member 3 (Homo sapiens) (UniProt Q14994); assay: ATG_CAR_TRANS: Attagene TRANS-FACTORIAL HepG2 Assay for human Constitutive Androstane Receptor (CAR) (AID 2282969; active = hit-call score of the fitted dose curve at least 0.9, where 1 is the maximum;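 also: activators raise reporter mRNA above DMSO so AC50 marks induction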); conditions: HepG2 Attagene TRANS-FACTORIAL CAR reporter
In short: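 Signal is reporter mRNA induction relative to DMSO, measured 24 h after dosing by RT-PCR with fluorescent primer extension and capillary electrophoresis. Human HepG2 liver cells carried transiently transfected chimeric NR-Gal4/GAL4-UAS reporter constructs.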

[16] = target: Estrogen receptor (Homo sapiens) (UniProt P03372); assay: ATG_ERa_TRANS: Attagene TRANS-FACTORIAL HepG2 Assay for human Estrogen Receptor alpha (ERa) (AID 2282970; active = hit-call score of the fitted dose curve at least 0.9, where 1 is the maximum); conditions: HepG2 Attagene TRANS ERa GAL4 reporter, mRNA
In short: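 One of 30 multiplexed endpoints from a HepG2 TRANS system, this one reports ERa-Gal4-driven reporter mRNA. Transcripts were quantified 24 hours post-dosing by fluorescent RT-PCR and capillary electrophoresis, with activity scored as induction over DMSO.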

[17] = target: X-box-binding protein 1 (Homo sapiens) (UniProt P17861); assay: ATG_Xbp1_CIS: Attagene CIS-FACTORIAL HepG2 Assay for human X-box Binding Protein 1 (XBP1) (AID 2282972); conditions: HepG2 XBP1 cis-element reporter, Attagene multiplex; actives raise or lower the signal
In short: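 Changes in reporter transcript abundance, read by RT-PCR and capillary electrophoresis, reflect endogenous transcription factor activity. Transfected HepG2 cells received compound for 24 hours; DMSO defined baseline for bidirectional analysis.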

[18] = target: Steroid hormone receptor ERR1 (Homo sapiens) (UniProt P11474); assay: ATG_ERRa_TRANS: Attagene TRANS-FACTORIAL HepG2 Assay for human Estrogen-Related Receptor alpha (ERRa) (AID 2282971; active = hit-call score of the fitted dose curve at least 0.9, where 1 is the maximum); conditions: HepG2 Attagene TRANS reporter, ERRa transactivation
In short: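 HepG2 cells transiently transfected with multiplexed GAL4-UAS reporter units reading chimeric ERRa-Gal4 activity; 24 h compound exposure. Reporter mRNA measured by RT-PCR, 6-FAM labelling, HpaI digest and capillary electrophoresis; gain of signal fitted versus DMSO baseline.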

[19] = ATG_M_19_TRANS: Attagene TRANS-FACTORIAL HepG2 Assay for M19 Transcription Factor (Internal Marker) (AID 2282974; active = hit-call score of the fitted dose curve at least 0.9, where 1 is the maximum); conditions: HepG2 Attagene TRANS-FACTORIAL M19 internal marker reporter
In short: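 24 h chemical exposure of transiently transfected HepG2 (MRTU library). RNA → oligo(dT) RT → PCR → 6-FAM labelling → HpaI cut → CE fluorescence. Positive-direction fit vs DMSO baseline; background internal-marker readout.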

Measured: AC50

Chain of Nuclear receptor subfamily 1 group I member 3 (Homo sapiens) (Q14994 whole entry, looked up, the tested form may be a part): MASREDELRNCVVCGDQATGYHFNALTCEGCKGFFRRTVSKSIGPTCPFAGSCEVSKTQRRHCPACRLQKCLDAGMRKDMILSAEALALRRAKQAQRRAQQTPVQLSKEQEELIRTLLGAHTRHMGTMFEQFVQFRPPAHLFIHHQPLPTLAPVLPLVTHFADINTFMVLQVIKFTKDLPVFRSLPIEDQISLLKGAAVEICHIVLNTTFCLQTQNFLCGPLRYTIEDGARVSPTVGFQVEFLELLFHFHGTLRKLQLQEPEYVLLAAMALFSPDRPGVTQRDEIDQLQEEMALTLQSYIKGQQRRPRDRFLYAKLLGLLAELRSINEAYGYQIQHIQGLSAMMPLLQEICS
Chain of X-box-binding protein 1 (Homo sapiens) (P17861 whole entry, looked up): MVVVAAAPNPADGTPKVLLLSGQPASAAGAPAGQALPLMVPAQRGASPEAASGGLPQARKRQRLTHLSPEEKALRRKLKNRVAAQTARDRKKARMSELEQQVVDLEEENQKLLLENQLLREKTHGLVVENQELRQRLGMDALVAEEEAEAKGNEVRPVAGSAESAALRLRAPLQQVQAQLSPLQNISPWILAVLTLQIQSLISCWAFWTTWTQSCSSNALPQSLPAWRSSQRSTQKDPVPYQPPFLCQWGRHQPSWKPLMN
Chain of Paired box protein Pax-6 (Homo sapiens) (P26367 whole entry, looked up): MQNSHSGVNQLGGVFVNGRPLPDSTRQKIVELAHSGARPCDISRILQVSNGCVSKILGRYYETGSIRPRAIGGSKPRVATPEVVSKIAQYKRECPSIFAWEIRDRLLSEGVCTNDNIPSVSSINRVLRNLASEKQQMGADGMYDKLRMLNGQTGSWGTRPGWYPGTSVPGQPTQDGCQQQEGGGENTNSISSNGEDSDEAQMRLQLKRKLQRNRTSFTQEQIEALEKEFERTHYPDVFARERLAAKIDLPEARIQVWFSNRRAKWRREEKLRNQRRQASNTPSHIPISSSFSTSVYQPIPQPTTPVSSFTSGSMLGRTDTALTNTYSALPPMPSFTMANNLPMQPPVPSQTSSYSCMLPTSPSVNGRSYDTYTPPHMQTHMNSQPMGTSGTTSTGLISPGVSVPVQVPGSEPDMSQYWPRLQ
Chain of Signal transducer and activator of transcription 3 (Homo sapiens) (P40763 whole entry, looked up): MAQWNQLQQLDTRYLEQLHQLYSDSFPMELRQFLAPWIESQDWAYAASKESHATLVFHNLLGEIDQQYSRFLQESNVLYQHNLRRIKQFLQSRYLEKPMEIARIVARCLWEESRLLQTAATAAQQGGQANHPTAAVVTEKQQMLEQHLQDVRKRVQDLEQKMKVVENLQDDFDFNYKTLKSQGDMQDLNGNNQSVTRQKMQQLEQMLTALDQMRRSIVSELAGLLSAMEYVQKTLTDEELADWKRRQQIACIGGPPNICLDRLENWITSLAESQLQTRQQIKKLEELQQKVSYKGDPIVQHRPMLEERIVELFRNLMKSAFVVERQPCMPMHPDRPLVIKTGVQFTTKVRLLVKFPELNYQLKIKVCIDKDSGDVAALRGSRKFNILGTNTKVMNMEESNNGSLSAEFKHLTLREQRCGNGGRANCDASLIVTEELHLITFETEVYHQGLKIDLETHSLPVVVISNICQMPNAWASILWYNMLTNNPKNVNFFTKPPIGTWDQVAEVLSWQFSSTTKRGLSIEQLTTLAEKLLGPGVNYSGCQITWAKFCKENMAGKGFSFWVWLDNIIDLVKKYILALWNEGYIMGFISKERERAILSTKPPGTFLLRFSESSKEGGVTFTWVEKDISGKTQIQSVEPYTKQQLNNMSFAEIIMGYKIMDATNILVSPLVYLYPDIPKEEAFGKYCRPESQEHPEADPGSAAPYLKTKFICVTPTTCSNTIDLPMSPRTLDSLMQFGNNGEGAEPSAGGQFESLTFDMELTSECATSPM
Chain of Transcription factor Sp1 (Homo sapiens) (P08047 whole entry, looked up): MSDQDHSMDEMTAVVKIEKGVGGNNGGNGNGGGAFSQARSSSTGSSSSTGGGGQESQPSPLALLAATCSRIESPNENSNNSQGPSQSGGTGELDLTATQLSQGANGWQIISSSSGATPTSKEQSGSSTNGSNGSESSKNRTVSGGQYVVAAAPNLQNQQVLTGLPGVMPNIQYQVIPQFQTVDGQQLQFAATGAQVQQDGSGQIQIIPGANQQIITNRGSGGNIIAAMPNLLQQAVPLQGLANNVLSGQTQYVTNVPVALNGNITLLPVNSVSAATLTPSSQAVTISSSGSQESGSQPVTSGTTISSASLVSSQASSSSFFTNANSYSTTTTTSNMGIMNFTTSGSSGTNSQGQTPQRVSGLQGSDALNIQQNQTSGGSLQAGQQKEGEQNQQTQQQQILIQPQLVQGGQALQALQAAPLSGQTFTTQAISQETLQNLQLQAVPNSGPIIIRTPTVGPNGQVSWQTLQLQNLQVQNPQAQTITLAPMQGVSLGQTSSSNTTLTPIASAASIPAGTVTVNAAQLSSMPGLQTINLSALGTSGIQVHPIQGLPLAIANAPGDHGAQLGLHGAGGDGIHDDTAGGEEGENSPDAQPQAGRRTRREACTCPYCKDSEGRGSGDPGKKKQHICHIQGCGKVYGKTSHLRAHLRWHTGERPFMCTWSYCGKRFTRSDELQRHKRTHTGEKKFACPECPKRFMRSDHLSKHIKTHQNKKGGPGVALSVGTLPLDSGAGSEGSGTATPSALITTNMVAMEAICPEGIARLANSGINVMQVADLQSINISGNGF
Chain of Estrogen receptor (Homo sapiens) (P03372 whole entry, looked up, the tested form may be a part): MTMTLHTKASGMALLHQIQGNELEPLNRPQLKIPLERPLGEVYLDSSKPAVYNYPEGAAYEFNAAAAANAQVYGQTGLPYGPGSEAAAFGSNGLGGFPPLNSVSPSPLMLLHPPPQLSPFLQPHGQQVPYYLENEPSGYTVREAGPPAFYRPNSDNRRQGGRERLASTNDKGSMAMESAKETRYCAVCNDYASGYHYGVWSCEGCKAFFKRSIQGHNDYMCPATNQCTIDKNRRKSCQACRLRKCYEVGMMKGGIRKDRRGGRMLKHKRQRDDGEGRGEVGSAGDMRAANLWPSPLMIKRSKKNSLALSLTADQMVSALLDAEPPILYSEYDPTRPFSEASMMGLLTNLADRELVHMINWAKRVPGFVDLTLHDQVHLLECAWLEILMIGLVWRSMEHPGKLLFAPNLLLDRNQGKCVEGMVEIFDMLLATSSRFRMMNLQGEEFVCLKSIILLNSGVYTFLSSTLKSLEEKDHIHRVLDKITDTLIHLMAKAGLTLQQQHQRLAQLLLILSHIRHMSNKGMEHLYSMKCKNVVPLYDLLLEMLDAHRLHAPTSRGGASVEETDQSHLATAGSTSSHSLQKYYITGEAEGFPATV
Chain of Steroid hormone receptor ERR1 (Homo sapiens) (P11474 whole entry, looked up, the tested form may be a part): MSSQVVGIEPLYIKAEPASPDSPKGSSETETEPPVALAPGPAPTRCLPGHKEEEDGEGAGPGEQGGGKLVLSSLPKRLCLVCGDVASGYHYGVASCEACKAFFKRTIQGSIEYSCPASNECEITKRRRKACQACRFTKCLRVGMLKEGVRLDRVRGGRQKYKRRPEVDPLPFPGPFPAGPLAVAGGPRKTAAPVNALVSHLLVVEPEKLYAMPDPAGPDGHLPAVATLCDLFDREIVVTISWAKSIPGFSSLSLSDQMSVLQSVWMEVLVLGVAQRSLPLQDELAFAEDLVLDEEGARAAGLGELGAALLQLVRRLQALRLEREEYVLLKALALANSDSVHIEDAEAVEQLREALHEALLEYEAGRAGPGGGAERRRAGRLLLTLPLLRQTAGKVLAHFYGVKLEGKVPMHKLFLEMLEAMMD

CNC(=O)CSP(=S)(OC)OC
not listed: [18] | [19]
inactive: all other assays above

COC(=O)c1ccccc1CS(=O)(=O)NC(=O)Nc1nc(OC)cc(OC)n1
active: [3] 33.9 µM
inactive: [1] | [2] | [3] | [4] | [5] | [6] | [7] | [8] | [9] | [10] | [11] | [12] | [13] | [14] | [15] | [16] | [18] | [17]

CNC(=O)Oc1ccccc1OC(C)C
inactive: all assays above

O=C(Nc1ccccc1)Nc1cnns1
active: [2] 85 µM | [3] 66.5 µM | [6] 50 µM | [7] 21.1 µM | [8] 50 µM | [14] 50 µM | [17] 77.6 µM
inactive: all other assays above

CNC(=O)Oc1cccc(N=CN(C)C)c1
active: [4] 32.7 µM | [5] 90.4 µM | [8] 84.6 µM | [14] 82.3 µM | [17] 90.4 µM
not listed: [18] | [19]
inactive: all other assays above

CCCN(CCOc1c(Cl)cc(Cl)cc1Cl)C(=O)n1ccnc1
active: [1] 2.92 µM | [3] 828 nM and 60.9 µM | [7] 4.43 µM | [8] 11.1 µM | [17] 19.5 µM
inactive: [1] | [2] | [4] | [5] | [6] | [7] | [8] | [9] | [10] | [11] | [12] | [13] | [15] | [18] | [17] | [19]
